Each structure is given as a SMILES string. Structures can show the parent of a compound that is named as a salt. ± gives the standard deviation of the averaged measurements.

This assay concerns Toxoplasma gondii RH (in HFF). Nature of the assay: parasite growth relative to the screen mean (all compounds = 100%); higher = less inhibition of parasite growth. Particulars: 5 µM; 72 h; oxygen 21 %. The method, boiled down: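 RH β-Gal–GFP Toxoplasma at MOI 1:5 was used to infect confluent human foreskin fibroblasts in 96-well plates within 2 h of pin-transferring compounds to 5 µM final. After 72 h at 21% O2, parasite number was determined by CPRG β-Gal assay against standard curves on the same plate. Growth is relative to the screen mean and averaged over two screens, with all compounds = 100%.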
Turning to `C[N+](C)(C)CC#CCN1CCCC1=O` [Oxotremorine M], the parasite growth is 172 ± 41%.
The same measure for `CCC(Oc1ccc(Cl)cc1)C(=O)OC1C[C@H]2CC[C@@H](C1)N2C` (stereo partly drawn) [SM-21 maleate]: 95.2 ± 2.9%; for `C[C@H]1CCC/C=C/[C@@H]2C[C@H](O)C[C@H]2[C@H](O)/C=C/C(=O)O1` [Brefeldin A]: < 0%.
The same measure for `CCC1(C2=NCCN2)Cc2ccccc2O1` (stereo not drawn) [Efaroxan hydrochloride]: 113 ± 6.3%; for `O=C(O)Cc1cccnc1C(=O)O` [Homoquinolinic acid]: 85.7 ± 1.6%; for `C[C@@]12C(=O)OC(=O)[C@]1(C)[C@H]1CC[C@@H]2O1` [Cantharidin]: 68.8 ± 46%.
`C[C@H](Cc1ccc(OCC(=O)O)cc1)NC[C@H](O)c1cccc(Cl)c1` showed a parasite growth of 90.6 ± 30%.
The compound `FC(F)(F)c1cccc(C2=CCN(CCc3ccc4ccccc4c3)CC2)c1` [Xaliproden hydrochloride] returned a parasite growth of 159.2 ± 1.1%.
Turning to `COc1ccc(CCN2CCC(Nc3nc4ccccc4n3Cc3ccc(F)cc3)CC2)cc1` [Astemizole], the parasite growth is < 0%.
`COC(=O)/C=C/C(=O)N[C@@H]1CC[C@@]2(O)[C@H]3Cc4ccc(O)c5c4[C@@]2(CCN3CC2CC2)[C@H]1O5` [β-Funaltrexamine hydrochloride] returned a parasite growth of 74.5 ± 28%.
`C=CCN1CC[C@]23c4c5ccc(O)c4O[C@H]2/C(=N/NC(=O)c2ccccc2)CC[C@@]3(O)[C@H]1C5` [Naloxone benzoylhydrazone] had a parasite growth of 108 ± 34%.
The compound `N[C@H](C(=O)O)c1cc(O)no1` [Ibotenic acid] came in with a parasite growth of 136 ± 26%.
On to `CN1CC[C@@H]2CN3CCc4cccc(c43)[C@@H]2C1` [SDZ SER 082 fumarate], for which the parasite growth turned out to be 165 ± 19%.

The values above are taken from the supplement of paper PMC4894684.
